In PubChem BioAssay:
Calls of active or inactive are those of the source. Unless noted, how the calls were made is not given here.

Columns and labels:
[1] = HepG2 liver cancer cell viability effects, profiling panel, resazurin fluorescence, 24 h, PK04 Diversity Set (AID 1172); conditions: higher = more signal; further: test concentration not given here
[2] = basal S. cerevisiae growth modulation, no modifier, primary screen, OD600, strain BY4716, 24 h, basal condition (AID 1173); conditions: OD600, 24 h, higher = more signal, called active from +8 up or from −8 down
[3] = MM1S myeloma cell viability, profiling panel, resazurin fluorescence, basal, 24 h, PK04 Diversity Set (AID 1174); conditions: higher = more signal, called active from +8 up or from −8 down;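 further: MM1S multiple myeloma cell line; test concentration not given here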
[4] = biological target: Dihydroorotate dehydrogenase (quinone), mitochondrial (Plasmodium falciparum (isolate 3D7)) (UniProt Q08210); assay: PfDHODH enzyme inhibitors, primary screen, biochemical, C-terminal His tag, absorbance 600 nm (AID 1175); conditions: DCIP absorbance 600 nm, higher = more signal, called active from +8 up or from −8 down;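 further: recombinant parasite enzyme with a five histidine tag at its C terminus; test concentration not given here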
Dihydroorotate dehydrogenase (quinone), mitochondrial (Plasmodium falciparum (isolate 3D7)), sequence (Q08210 whole entry, looked up): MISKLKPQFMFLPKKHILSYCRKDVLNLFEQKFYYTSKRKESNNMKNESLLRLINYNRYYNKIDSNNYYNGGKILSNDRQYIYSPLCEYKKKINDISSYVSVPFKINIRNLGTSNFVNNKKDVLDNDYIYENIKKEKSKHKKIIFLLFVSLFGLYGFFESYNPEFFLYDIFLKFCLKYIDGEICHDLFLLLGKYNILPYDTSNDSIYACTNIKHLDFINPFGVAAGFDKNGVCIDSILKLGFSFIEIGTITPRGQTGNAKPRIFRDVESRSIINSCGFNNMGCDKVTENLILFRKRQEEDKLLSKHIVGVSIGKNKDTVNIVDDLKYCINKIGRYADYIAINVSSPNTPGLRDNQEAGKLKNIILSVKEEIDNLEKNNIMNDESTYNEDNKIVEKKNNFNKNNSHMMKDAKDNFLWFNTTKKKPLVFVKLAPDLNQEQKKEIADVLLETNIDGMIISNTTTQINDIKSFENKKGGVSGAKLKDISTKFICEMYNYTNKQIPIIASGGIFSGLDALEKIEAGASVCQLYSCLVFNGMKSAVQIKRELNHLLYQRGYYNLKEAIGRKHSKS

[5] = P. aeruginosa biofilm formation inhibitors, primary screen, strain PAO1, LB-PBS medium, absorbance 600 nm (AID 1176); further: test concentration not given here; conditions: P. aeruginosa PAO1 growth/biofilm, A600, 12 h; higher = more signal
[6] = S. cerevisiae RM11-1a growth modifiers, primary screen, strain RM11-1a, OD600, basal, 24 h (AID 1177); conditions: OD600, 24 h, higher = more signal, called active from +8 up or from −8 down;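 further: cultures grown under basal conditions with no added stressor; test concentration not given here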
[7] = E. coli acrAB mutant growth effects, primary screen, E. coli filamentation inducers, strain DRC39, OD650, 24 h (AID 1178); conditions: higher = more signal, called active from +8 up or from −8 down;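 further: growth measured as culture turbidity by optical density at 650 nm; test concentration not given here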
[8] = E. coli acrAB mutant growth effects, primary screen, E. coli filamentation inducers, strain DRC39, OD650, 48 h (AID 1179);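 further: screen aims at cell division blockers that make cells filament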; conditions: E. coli DRC39 delta-acrAB growth, higher = more signal, called active from +8 up or from −8 down
[9] = RPMI8226 myeloma cell viability, profiling panel, resazurin fluorescence, basal, 24 h, PK04 Diversity Set (AID 1180); conditions: higher = more signal;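 further: RPMI8826 multiple myeloma cell line at 5000 cells per well; test concentration not given here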
[10] = biological target: E3 ubiquitin-protein ligase XIAP (Homo sapiens) (UniProt P98170); assay: XIAP binders, primary screen, biophysical, small-molecule microarray, fluorescence 635 nm (AID 1181); conditions: small-molecule microarray binding, higher = more signal;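 further: score merges 667 nm emission and signal to noise over triplicate slides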
E3 ubiquitin-protein ligase XIAP (Homo sapiens), sequence (P98170 whole entry, looked up): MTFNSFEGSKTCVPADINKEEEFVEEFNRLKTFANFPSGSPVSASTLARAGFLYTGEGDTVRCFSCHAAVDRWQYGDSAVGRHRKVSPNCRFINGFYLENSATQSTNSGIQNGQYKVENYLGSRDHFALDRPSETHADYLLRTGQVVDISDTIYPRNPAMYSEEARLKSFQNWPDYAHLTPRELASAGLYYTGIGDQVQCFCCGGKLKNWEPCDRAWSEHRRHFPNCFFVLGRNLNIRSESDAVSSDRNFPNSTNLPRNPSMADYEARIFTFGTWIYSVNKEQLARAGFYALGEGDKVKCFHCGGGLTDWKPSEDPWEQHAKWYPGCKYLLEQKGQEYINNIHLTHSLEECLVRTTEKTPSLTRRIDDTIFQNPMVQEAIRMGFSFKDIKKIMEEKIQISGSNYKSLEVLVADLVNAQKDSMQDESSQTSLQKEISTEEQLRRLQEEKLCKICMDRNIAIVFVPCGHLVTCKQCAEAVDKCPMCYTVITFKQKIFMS

| SMILES | z-score [1] | z-score [2] | z-score [3] | composite z-score [4] | z-score [5] | z-score [6] | z-score [7] | z-score [8] | z-score [9] | composite z-score [10] |
| --- | --- | --- | --- | --- | --- | --- | --- | --- | --- | --- |
| NCCCCCCNC(=O)[C@@H]1C[C@@H]2C(=O)N[C@@H](CCCCN)C(=O)N2[C@@H]1c1ccc(O)cc1 | 0.0187 | 0.243 (inactive) | 0.681 (inactive) | -29.1 (active) | 2.5 (inactive) | -0.476 (inactive) | -0.273 (inactive) | -1.11 (inactive) | -0.354 | -0.28 |
| CCOC(=O)C[C@H]1[C@H](OC(=O)c2cc3ccccc3oc2=O)[C@@H](NC(=O)CC(C)C)c2cc(OCCCO)ccc2N1C(=O)c1ccc2ccccc2n1 | -0.792 | 0.738 (inactive) | -0.043 (inactive) | 0.544 (inactive) | 0.555 (inactive) | 1.44 (inactive) | -0.463 (inactive) | -0.416 (inactive) | -0.493 | -0.102 |
| NC(=O)NCC#Cc1ccc2c(c1)[C@]1(C(=O)N2)[C@H](c2ccccc2OCCO)N2[C@H](c3ccccc3)[C@H](c3ccccc3)OC(=O)[C@H]2[C@@H]1C(=O)NC[C@H](O)c1ccccc1 | 0.999 | -0.589 (inactive) | 1.62 (inactive) | -0.253 (inactive) | 0.601 (inactive) | 1.94 (inactive) | 1.22 (inactive) | 0.693 (inactive) | 0.462 | 0.254 |
| CC1=C2[C@@H](CCc3ccccc3)OB(O)C[C@@H]2[C@@H]2C(=O)N(C)C(=O)[C@@H]2C1 | 0.157 | -2.36 (inactive) | -0.313 (inactive) | -0.628 (inactive) | 0.212 (inactive) | 0.154 (inactive) | 0.672 (inactive) | 0.561 (inactive) | -0.265 | -0.239 |
| COCCOC(=O)N1C(=O)[C@@]2(c3cc(C#CC4(O)CCCCCC4)ccc31)[C@H](C(=O)N1CCc3cc(OC)c(OC)cc3C1)[C@H]1C(=O)O[C@H](c3ccccc3)[C@H](c3ccccc3)N1[C@@H]2c1ccc(OCCO)cc1 | -0.614 | 1.66 (inactive) | -0.935 (inactive) | -0.494 (inactive) | 3.41 (inactive) | 2.54 (inactive) | -0.201 (inactive) | 0.389 (inactive) | -0.607 | 0.107 |
| CC(C)C(O)C1C=CC2C(=O)N(c3ccccc3)C(=O)C2N1Nc1ccccc1 (stereo not given) | -0.196 | -2.05 (inactive) | -0.302 (inactive) | -0.85 (inactive) | 0.835 (inactive) | 0.334 (inactive) | 0.562 (inactive) | 0.376 (inactive) | -0.825 | 0.123 |
| CCOC(=O)C1=C[C@@H](c2ccccc2)N(S(=O)(=O)c2ccc(C)cc2)[C@H]1c1ccc(OC)cc1 | -0.664 | 1.11 (inactive) | -1.01 (inactive) | -0.668 (inactive) | 0.0236 (inactive) | 0.409 (inactive) | -1.06 (inactive) | -0.834 (inactive) | -1.24 | -0.0428 |
| CC(C)N1C(=O)C[C@@](C(=O)NC2CC2)(c2ccc([N+](=O)[O-])cc2)[C@H]1c1ccc(CO)cc1 | -0.557 | -0.693 (inactive) | 0.616 (inactive) | -0.236 (inactive) | 1.6 (inactive) | -0.437 (inactive) | 0.209 (inactive) | 0.167 (inactive) | 0.499 | 0.236 |
| COc1cc2c(cc1O)C(c1ccc(CN3CCCC3)cc1)N(Cc1cc3c(cc1Br)OCO3)CC2 (stereo not given) | 0.686 | -0.714 (inactive) | -1.44 (inactive) | -0.296 (inactive) | -0.0218 (inactive) | -0.365 (inactive) | -1.36 (inactive) | -1.01 (inactive) | 0.174 | -0.123 |
| CC#CCO[Si](C#Cc1ccccc1)(C(C)C)C(C)C | -0.112 | -15.6 (active) | -0.632 (inactive) | 0.108 (inactive) | 0.219 (inactive) | 0.201 (inactive) | -0.244 (inactive) | -0.032 (inactive) | -0.67 | -0.127 |
| C=CCN1C(=O)[C@]2(CCS(=O)(=O)c3ccccc3)N=C(c3ccc(OCCCO)cc3)O[C@@H]2c2ccccc21 | -0.735 | 0.383 (inactive) | -1.36 (inactive) | -0.756 (inactive) | 0.218 (inactive) | 0.742 (inactive) | 0.7 (inactive) | 0.916 (inactive) | -1.96 | 0.0738 |
| CCOC(=O)C[C@H]1[C@H](OC(=O)c2ccc(C(=O)c3ccccc3)cc2)[C@@H](NC(=O)c2ccc(-c3ccccc3)cc2)c2cc(OCCCO)ccc2N1C(=O)Cc1ccc(OC)cc1 | 0.247 | 0.401 (inactive) | -0.176 (inactive) | 0.25 (inactive) | -0.358 (inactive) | 0.225 (inactive) | -0.224 (inactive) | 0.424 (inactive) | -0.0952 | -0.0994 |
| C=CCNC(=O)[C@@H]1[C@H]2C(=O)O[C@H](c3ccccc3)[C@H](c3ccccc3)N2[C@H](c2ccccc2OCCO)[C@@]12C(=O)Nc1ccc(C#CCC(C(=O)OC)C(=O)OC)cc12 | -0.679 | 1.59 (inactive) | -8.99 (active) | -25.5 (active) | 2.19 (inactive) | 1.86 (inactive) | 0.108 (inactive) | -0.263 (inactive) | -7.28 | -0.0062 |
| CCCCC[C@H]1OC[C@@]23C=C(Br)[C@@H](CC12)[C@@]1(CO1)C3=O (stereo not given in full) | 0.213 | -8.43 (active) | -0.586 (inactive) | -0.23 (inactive) | 0.248 (inactive) | -0.984 (inactive) | -0.662 (inactive) | -0.666 (inactive) | -0.0702 | 0.144 |
| CCCCC(=C=CC[C@H](O)c1ccc(OCCO)cc1)CCO | -0.0738 | -2.31 (inactive) | -0.149 (inactive) | -0.32 (inactive) | 0.154 (inactive) | -0.162 (inactive) | -1.28 (inactive) | -1.06 (inactive) | 0.0466 | 0.0365 |
| CC(CO)N1C(=O)[C@]2(C)C3C(=O)OCCC/C=C\[C@H]3OC23C=CCN(c2ccc(Cl)cc2)C(=O)[C@@H]13 (stereo not given in full) | -0.342 | 0.317 (inactive) | 0.28 (inactive) | -0.924 (inactive) | -0.264 (inactive) | -0.354 (inactive) | 0.351 (inactive) | 0.779 (inactive) | 0.499 | 0.834 |
| COC(=O)C1=CC(CCCO)=CC(c2cccs2)N(Cc2cccc(OC(F)(F)F)c2)C=C1C(=O)OC (stereo not given) | -0.872 | -0.487 (inactive) | -1.46 (inactive) | -3.05 (inactive) | 0.82 (inactive) | 0.0036 (inactive) | 0.581 (inactive) | 0.153 (inactive) | -1.16 | -0.0756 |
| O[C@@H](Cc1ccccc1)[C@@H](/C=C/C1CC1)N(CC#Cc1ccccc1)Cc1ccccc1Br | 1.67 | 0.365 (inactive) | 1.14 (inactive) | 0.63 (inactive) | -0.59 (inactive) | 1.43 (inactive) | -0.419 (inactive) | -0.232 (inactive) | 2.14 | 0.339 |
| NC(=O)NCC#Cc1ccc2c(c1)[C@]1(C(=O)N2)[C@H](C(=O)N2CCN(c3ncccn3)CC2)[C@H]2C(=O)O[C@H](c3ccccc3)[C@H](c3ccccc3)N2[C@@H]1c1ccc(O)cc1 | -0.727 | 1.14 (inactive) | -0.234 (inactive) | -2.21 (inactive) | 1.16 (inactive) | 0.939 (inactive) | -0.192 (inactive) | -0.15 (inactive) | -1.36 | -0.0577 |
| COc1ccc([Si](C)(C)[C@@H]2[C@@H](CCO)O[C@]3(C(=O)N(Cc4ccccc4)c4ccc(N5CCOC5=O)cc43)[C@H]2C)cc1 | -1.13 | 1.81 (inactive) | -2.51 (inactive) | -0.981 (inactive) | 0.933 (inactive) | 4.01 (inactive) | -0.957 (inactive) | -0.978 (inactive) | -2.79 | 0.0605 |
| CCCC=C(CCC)[C@@H](NS(=O)(=O)c1ccc(C(F)(F)F)cc1)c1ccccc1 | 0.281 | 1.55 (inactive) | -0.489 (inactive) | 0.348 (inactive) | 1.03 (inactive) | 1.84 (inactive) | -0.763 (inactive) | -0.197 (inactive) | -0.683 | -0.206 |
| C=C[C@H](C)[C@H](OC(=O)Nc1ccc(SC)cc1)c1ccc(OCCO)cc1 | -0.551 | -2.49 (inactive) | -0.547 (inactive) | -0.985 (inactive) | 1.15 (inactive) | 0.116 (inactive) | -0.576 (inactive) | -0.435 (inactive) | -0.274 | 0.133 |
| COc1cccc(C)c1NC(=O)O[C@H]1[C@H](OC(=O)Nc2ccc3c(c2)OCO3)[C@@H](OC(=O)Nc2ccc3c(c2)OCO3)[C@@H](OC)O[C@@H]1CO | -0.808 | 1.21 (inactive) | -1.06 (inactive) | -0.191 (inactive) | 3.29 (inactive) | 2.4 (inactive) | 1.5 (inactive) | -0.1 (inactive) | -0.939 | 0.196 |
| Cc1ccc(S[C@]2(C(=O)NCCN3CCOCC3)CC(=O)N(Cc3ccccc3Cl)[C@@H]2c2ccc(CO)cc2I)cc1 | 0.466 | -3.6 (inactive) | -2.72 (inactive) | -0.576 (inactive) | 0.379 (inactive) | -1.66 (inactive) | 0.392 (inactive) | 0.475 (inactive) | -1.7 | -0.259 |
